In PubChem BioAssay (NCATS):
Unmarked numbers belong to inactive results. Results filed as inconclusive are left out. Activity calls are given as the source filed them. Unless noted, calls come from the whole dose curve; as a rule, active = well fitted curve in either direction with a large enough effect (not every such curve was filed as active); inconclusive = small, poorly fitted or top-dose-only effect, or another doubt; inactive = flat fitted curve, though single readings scatter.

Legend:
[1] = target: Lysosomal acid glucosylceramidase (Homo sapiens) (UniProt P04062); experiment: Glucocerebrosidase-p2 (AID 348; in the data active = potency below about 10 µM; note: potency is the fitted concentration of half-maximal effect); conditions: purified GBA, blue fluorogenic substrate, 40 min
Summary of the method: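 Normal human glucocerebrosidase (0.2 nM) with blue fluorogenic substrate (80 uM final) in citrate/phosphate pH 5.9 with 10mM sodium taurocholate, 0.01% tween-20; 40 min RT, NaOH/glycine stop; fluorescence Ex 365/Em 440; AC50 from a titration from 0.6 nM upwards.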

[2] = AP1 Signaling Pathway (AID 357); conditions: ME-180 AP-1-bla reporter, EGF-induced, beta-lactamase ratio, 5 h; at 7.69 µM (top of the series) unless noted;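 note: ME-180 reporter cells stimulated with EGF at its EC50 level; % is set by controls: 0 for no effect and ±100 for the full control effect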
Summary of the method: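 Cells are seeded overnight, exposed to compound titrations and an EC50 level of EGF for 5 hours at 37 °C, then loaded with CCF4 dye for 2.5 hours. Beta-lactamase activity under the AP-1 element is read as a blue/green ratio.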

[3] = target: Cytochrome P450 1A2 (Homo sapiens) (UniProt P05177); experiment: p450-cyp1a2 (AID 410; calls by dose curve; note: potency is the fitted concentration of half-maximal effect;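 for activity change, negative = inhibition: -100% = full effect of reference inhibitor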); conditions: recombinant CYP1A2, luciferin-ME demethylation, luminescence; series mostly up to 11.4 µM
Summary of the method: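 O-Demethylation of luciferin 6' methyl ether by human CYP1A2 is monitored as luciferase luminescence. Substrate sits at Km (100uM); enzyme is 20nM. Values are scaled to 57 uM furafylline as maximal inhibition.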

[4] = NFAT Signaling Pathway (AID 444); conditions: Jurkat NFAT-bla M1, carbachol, beta-lactamase ratio, 5 h; at 7.69 µM (top of the series) unless noted;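 note: carbachol stimulus at about its EC50 of 1 µM final; % is set by controls: 0 for no effect and ±100 for the full control effect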
Summary of the method: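 Jurkat cells carrying an NFAT-driven β-lactamase reporter and co-transfected muscarinic M1 receptor were treated with compound plus carbachol (1 uM final, an EC50 level) for 5 h at 37 °C. CCF4 loading followed for 1 h at RT; 460/530 nm ratio gave %activity.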

[5] = Stat Signaling Pathway (AID 446); conditions: ME-180 (cervical carcinoma) SIE beta-lactamase reporter, IL-6 stimulated, 5 h; at 7.69 µM (top of the series) unless noted;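 note: ME-180 cervical cancer cells given 40 pM IL-6 alongside compound; SIE-controlled beta-lactamase reporter measured as 460/530 nm FRET emission ratio; % is set by controls: 0 for no effect and ±100 for the full control effect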
Summary of the method: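 Normalization used AC90 stimulation (300 pM IL-6) and AC90 inhibition (125 nM pan-JAK inhibitor at 40 pM IL-6). The underlying signal is SIE-driven beta-lactamase in ME-180 cells after 5 h IL-6 exposure with compound.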

[6] = target: Glucocorticoid receptor (Homo sapiens) (UniProt P04150); experiment: GR-GFP Redistribution (AID 450;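 active = compounds whose dose series gives a full or clear partial fitted curve of increased nuclear translocation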; note: potency is the fitted concentration of half-maximal effect); conditions: U2OS GR-GFP nuclear translocation, laser cytometry, 2 h
[7] = target: Glucocorticoid receptor (Homo sapiens) (UniProt P04150); experiment: GR-EFC Redistribution (AID 451; calls by dose curve; note: potency is the fitted concentration of half-maximal effect); conditions: CHO-K1 GR-EFC translocation, beta-gal luminescence, 2 h
Summary of the method: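 CHO-K1 cells stably expressing nuclear-localized β-gal enzyme acceptor and GR fused C-terminally to the enzyme donor fragment; ligand-driven nuclear translocation restores β-gal by complementation. Compounds titrated up to 46 uM final, 2 h at 37 °C; luminescence read.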

[8] = target: Mitogen-activated protein kinase 10 (Mus musculus) (UniProt Q61831); experiment: JNK3 AlphaScreen Assay (AID 530); conditions: JNK3 lysate, c-Jun phosphorylation; series mostly up to 11.4 µM;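 note: kinase came from lysate of stimulated human HepG2 cells; signal reports phosphorylation of biotinylated GST-cJun 1-79 at Ser73 with 10 µM ATP; % is set by controls: 0 for no effect and ±100 for the full control effect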
Summary of the method: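 Phosphorylation of biotinylated GST-cJun(1-79) at Ser73 is measured by AlphaScreen proximity luminescence. Enzyme is JNK3 in HepG2 lysates activated with interleukin-1beta and tumor necrosis factor alpha; ATP is 10 uM final.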

[9] = target: 3',5'-cyclic-AMP phosphodiesterase 4B (Homo sapiens) (UniProt Q07343); experiment: qHTS Assay for Inhibitors of PDE-IV (AID 607; active = well fitted activation curve with a large enough effect in the main read-out, with a control signal flat, not every such curve was filed as active; note: % of control where 0% means no effect); conditions: HEK293 ACTOne CNG channel cells, membrane potential fluorescence; series mostly up to 22.9 µM
Summary of the method: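 HEK293 ACTOne cells with CNG channel (1000/well), endogenous PDE4; membrane potential dye, compounds up to 22.9 uM final. Fluorescence Ex 535/Em 590; RO 20-1724 (100 uM final) as reference.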

[10] = target: Cytochrome P450 3A4 (Homo sapiens) (UniProt P08684); experiment: qHTS Assay for Activators of Cytochrome P450 3A4 (AID 885; active = well fitted curve in the direction sought with a large enough effect; an effect the other way counts as inactive or inconclusive; note: nearly all actives have a fitted effect of over 65% in size); conditions: recombinant CYP3A4, Luciferin-PPXE luminescence, 60 min; series mostly up to 11.4 µM
Summary of the method: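 Human CYP3A4 dealkylates Luciferin-PPXE to luciferin, which luciferase detection converts to light. Substrate was at its KM (25uM), buffer 200mM KPO4, reaction 60 min at RT.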

[11] = target: Cytochrome P450 2D6 (Homo sapiens) (UniProt P10635); experiment: qHTS Assay for Inhibitors and Substrates of Cytochrome P450 2D6 (AID 891; active = well fitted curve in the direction sought with a large enough effect; an effect the other way counts as inactive or inconclusive; note: potency is the fitted concentration of half-maximal effect; nearly all actives have a fitted effect of over 60% in size); conditions: recombinant CYP2D6, luciferin-ME EGE luminescence; series mostly up to 11.4 µM
Summary of the method: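 Luminescent read-out of luciferin formed by 5 nM human CYP2D6 demethylating 30 uM Luciferin-ME EGE (Km level) over 60 min at room temperature after NADPH regeneration addition. Data normalized to full inhibition by 1.43 uM quinidine.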

[12] = target: Cytochrome P450 2C19 (Homo sapiens) (UniProt P33261); experiment: qHTS Assay for Inhibitors and Substrates of Cytochrome P450 2C19 (AID 899; active = well fitted curve in the direction sought with a large enough effect; an effect the other way counts as inactive or inconclusive; note: potency is the fitted concentration of half-maximal effect; nearly all actives have a fitted effect of over 60% in size); conditions: recombinant CYP2C19, luciferin-H EGE luminescence; series mostly up to 11.4 µM
Summary of the method: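 In 50mM KPO4, the reaction held 5nM enzyme and KM-level (10uM) Luciferin-H EGE; it ran 60 min at 37C after NADPH regeneration and a 10 min compound preincubation. Luminescence values were scaled to 57uM ketoconazole as complete inhibition.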

3',5'-cyclic-AMP phosphodiesterase 4B (Homo sapiens), sequence (Q07343 whole entry, looked up): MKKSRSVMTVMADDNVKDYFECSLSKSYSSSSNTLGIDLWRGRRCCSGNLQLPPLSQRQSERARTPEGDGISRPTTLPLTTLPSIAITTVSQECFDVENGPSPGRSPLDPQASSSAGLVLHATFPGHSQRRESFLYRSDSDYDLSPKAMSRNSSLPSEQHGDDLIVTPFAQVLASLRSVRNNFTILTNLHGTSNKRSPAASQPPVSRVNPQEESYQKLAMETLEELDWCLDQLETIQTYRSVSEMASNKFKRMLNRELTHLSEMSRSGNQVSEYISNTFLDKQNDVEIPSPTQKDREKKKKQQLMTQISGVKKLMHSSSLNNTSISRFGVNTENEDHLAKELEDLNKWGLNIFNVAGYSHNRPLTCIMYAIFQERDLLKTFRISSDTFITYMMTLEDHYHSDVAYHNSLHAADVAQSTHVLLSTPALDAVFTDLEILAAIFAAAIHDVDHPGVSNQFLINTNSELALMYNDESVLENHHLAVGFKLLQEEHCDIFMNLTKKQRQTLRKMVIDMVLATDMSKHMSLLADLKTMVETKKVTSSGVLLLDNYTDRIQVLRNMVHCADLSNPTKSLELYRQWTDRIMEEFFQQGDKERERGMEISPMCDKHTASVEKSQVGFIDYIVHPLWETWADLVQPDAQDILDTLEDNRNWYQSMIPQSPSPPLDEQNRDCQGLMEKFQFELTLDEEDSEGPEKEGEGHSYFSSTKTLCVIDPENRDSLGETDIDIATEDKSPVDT
Lysosomal acid glucosylceramidase (Homo sapiens), sequence (P04062 whole entry, looked up): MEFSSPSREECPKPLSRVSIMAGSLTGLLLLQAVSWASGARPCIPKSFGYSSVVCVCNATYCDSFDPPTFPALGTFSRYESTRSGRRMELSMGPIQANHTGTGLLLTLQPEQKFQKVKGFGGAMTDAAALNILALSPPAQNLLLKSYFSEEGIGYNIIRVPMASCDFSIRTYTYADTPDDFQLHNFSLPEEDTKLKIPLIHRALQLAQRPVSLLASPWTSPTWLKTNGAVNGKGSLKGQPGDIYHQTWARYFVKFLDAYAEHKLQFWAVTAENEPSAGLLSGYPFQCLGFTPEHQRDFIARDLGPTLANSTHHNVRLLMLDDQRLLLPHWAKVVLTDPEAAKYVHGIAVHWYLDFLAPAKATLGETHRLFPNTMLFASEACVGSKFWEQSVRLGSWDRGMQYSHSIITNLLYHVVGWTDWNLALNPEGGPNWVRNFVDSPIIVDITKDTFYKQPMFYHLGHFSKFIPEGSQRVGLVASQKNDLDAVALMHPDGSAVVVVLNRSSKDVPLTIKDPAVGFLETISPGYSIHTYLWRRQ
Glucocorticoid receptor (Homo sapiens), sequence (P04150 whole entry, looked up, the tested form may be a part): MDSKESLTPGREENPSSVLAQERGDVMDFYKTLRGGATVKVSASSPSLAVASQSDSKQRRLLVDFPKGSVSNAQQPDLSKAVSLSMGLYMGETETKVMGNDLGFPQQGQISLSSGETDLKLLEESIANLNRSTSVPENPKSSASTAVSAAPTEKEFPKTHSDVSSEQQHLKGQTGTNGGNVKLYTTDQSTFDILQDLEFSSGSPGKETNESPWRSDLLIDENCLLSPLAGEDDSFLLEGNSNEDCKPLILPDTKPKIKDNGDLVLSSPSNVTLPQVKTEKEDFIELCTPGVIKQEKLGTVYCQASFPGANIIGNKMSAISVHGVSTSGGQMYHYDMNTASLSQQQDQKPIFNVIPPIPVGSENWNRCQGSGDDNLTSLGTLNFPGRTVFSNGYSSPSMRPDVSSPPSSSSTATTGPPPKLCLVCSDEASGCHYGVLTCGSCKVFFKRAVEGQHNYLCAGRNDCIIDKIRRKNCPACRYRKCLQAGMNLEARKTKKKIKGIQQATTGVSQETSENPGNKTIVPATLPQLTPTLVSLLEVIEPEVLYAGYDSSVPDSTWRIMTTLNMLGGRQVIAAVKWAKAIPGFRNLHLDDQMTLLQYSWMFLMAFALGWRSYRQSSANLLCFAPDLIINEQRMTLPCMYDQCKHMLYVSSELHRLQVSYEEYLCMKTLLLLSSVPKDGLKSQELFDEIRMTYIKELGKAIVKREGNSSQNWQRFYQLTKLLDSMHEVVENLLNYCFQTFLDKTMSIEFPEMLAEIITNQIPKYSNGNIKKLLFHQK
Cytochrome P450 1A2 (Homo sapiens), sequence (P05177 whole entry, looked up): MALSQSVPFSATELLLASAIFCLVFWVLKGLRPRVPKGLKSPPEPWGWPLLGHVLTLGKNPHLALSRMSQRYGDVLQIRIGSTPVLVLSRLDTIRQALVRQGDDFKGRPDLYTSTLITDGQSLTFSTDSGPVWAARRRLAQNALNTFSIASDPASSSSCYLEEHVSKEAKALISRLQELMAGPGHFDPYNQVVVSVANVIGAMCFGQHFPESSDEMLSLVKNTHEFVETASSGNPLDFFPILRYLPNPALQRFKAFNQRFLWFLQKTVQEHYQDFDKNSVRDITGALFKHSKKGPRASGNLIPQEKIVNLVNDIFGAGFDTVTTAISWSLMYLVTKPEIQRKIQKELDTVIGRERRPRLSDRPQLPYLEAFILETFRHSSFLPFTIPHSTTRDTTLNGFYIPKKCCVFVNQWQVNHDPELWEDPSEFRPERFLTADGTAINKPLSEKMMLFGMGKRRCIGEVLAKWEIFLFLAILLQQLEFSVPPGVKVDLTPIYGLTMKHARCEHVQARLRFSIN
Cytochrome P450 3A4 (Homo sapiens), sequence (P08684 whole entry, looked up): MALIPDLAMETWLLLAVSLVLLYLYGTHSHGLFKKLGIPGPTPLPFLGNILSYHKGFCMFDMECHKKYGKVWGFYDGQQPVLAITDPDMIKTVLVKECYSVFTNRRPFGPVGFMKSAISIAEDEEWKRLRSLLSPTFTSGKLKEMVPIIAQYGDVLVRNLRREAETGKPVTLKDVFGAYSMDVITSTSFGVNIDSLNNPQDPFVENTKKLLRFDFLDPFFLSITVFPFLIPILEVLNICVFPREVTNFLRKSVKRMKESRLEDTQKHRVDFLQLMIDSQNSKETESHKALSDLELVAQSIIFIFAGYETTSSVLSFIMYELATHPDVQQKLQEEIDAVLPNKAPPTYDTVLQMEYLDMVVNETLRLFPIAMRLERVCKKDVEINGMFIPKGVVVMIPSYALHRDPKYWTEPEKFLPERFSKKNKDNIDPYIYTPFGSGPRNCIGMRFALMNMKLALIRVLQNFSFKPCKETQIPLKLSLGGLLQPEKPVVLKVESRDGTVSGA
Cytochrome P450 2D6 (Homo sapiens), sequence (P10635 whole entry, looked up): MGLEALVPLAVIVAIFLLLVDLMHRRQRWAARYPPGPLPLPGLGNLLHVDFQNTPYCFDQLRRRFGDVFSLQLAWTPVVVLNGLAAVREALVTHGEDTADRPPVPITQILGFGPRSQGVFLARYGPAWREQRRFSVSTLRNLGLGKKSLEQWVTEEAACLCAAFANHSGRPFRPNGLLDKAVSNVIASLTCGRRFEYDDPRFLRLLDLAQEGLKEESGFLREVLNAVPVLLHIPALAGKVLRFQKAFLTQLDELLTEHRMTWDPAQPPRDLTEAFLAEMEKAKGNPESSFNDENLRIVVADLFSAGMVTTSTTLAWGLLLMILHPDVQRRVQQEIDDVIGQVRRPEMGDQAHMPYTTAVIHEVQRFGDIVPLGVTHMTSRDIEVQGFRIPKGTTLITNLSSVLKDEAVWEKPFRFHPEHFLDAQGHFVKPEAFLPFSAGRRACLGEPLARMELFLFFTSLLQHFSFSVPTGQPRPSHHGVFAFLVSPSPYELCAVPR
Cytochrome P450 2C19 (Homo sapiens), sequence (P33261 whole entry, looked up): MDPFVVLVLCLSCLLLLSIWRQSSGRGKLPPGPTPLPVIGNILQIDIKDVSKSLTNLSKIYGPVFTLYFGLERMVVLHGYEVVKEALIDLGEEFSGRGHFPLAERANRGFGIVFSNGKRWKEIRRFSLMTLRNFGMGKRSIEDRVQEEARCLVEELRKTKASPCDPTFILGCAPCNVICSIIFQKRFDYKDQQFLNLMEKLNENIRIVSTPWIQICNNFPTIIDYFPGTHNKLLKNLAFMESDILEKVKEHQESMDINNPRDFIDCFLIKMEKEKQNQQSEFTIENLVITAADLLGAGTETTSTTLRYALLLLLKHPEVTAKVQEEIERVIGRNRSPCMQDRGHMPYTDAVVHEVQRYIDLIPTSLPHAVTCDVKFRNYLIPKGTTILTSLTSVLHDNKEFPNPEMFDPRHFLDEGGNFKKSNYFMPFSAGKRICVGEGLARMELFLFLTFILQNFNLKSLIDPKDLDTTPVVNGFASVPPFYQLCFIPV

Compound | Potency [1] | activity change, negative = inhibition [2] [%] | Potency [3] | activity change, negative = inhibition [4] [%] | activity, negative = inhibition [5] [%] | Potency [6] [µM] | Potency [7] [µM] | Potency [8] | Potency [9] | Potency [10] | activity change, negative = inhibition [3] | Potency [11] | Potency [12]
O=C(CSc1nc2ccc([N+](=O)[O-])cc2s1)c1ccc2ccccc2c1 | > 11.4 µM | -4.94 | 3.16 µM (active) | 9.35 | 8.96 | > 46 | > 9.22 | inactive | inactive | inactive |  |  | 
Cn1c(=O)c2[nH]c(SCCN3CCOCC3)nc2n(C)c1=S | > 11.4 µM | 0.183 | 0.631 µM (active) | 15.6 | 1.45 | > 46 | > 9.22 | inactive | inactive | inactive |  |  | 
CN1CCN(c2ccncc2S(=O)(=O)N2CCN(C)CC2)CC1 | > 11.4 µM | 5.65 |  | -16.5 | 8.15 | > 46 | > 9.22 | inactive | inactive | inactive | -7.4% [at 2.29 µM] |  | 
c1nc(NCCc2cnc[nH]2)c2[nH]cnc2n1 | > 11.4 µM | 3.43 | 5.01 µM (active) | 6.94 | 0.609 | > 46 | > 9.22 | inactive | inactive | inactive |  |  | 
C[C@@H]1Oc2ccc(C(=O)C[C@@H](C(=O)O)c3ccc4c(c3)OCO4)cc2O1 | > 11.4 µM | 1.87 | 0.794 µM (active) | -10.8 | -5.57 | > 46 | > 9.22 | inactive | inactive | inactive |  |  | 
NS(=O)(=O)c1ccc(N=Nc2nc3[nH]c(=O)[nH]c(=O)c3[nH]2)cc1 | 8.51 µM (active) | -5.25 | inactive | 13.6 | 21.2 | > 46 | > 9.22 | inactive | inactive | inactive |  |  | 
NCCNS(=O)(=O)c1ccc(N)cc1 | > 11.4 µM | 3.42 | inactive | -2.06 | 3.19 | > 46 | > 9.22 | inactive | inactive | inactive |  |  | 
CC(C)c1ccccc1S(=O)c1ccccc1C(C)(C)O (configuration not stated) | > 11.4 µM | -11.8 |  | 20.3 | 2.89 | > 46 | > 9.22 | inactive | inactive | inactive | -10.7% [at 2.29 µM] |  | 
CCCCNc1nc(SC)nc2nc[nH]c12 | > 11.4 µM | 1.1 | 0.316 µM (active) | 9.44 | -3.88 | > 46 | > 9.22 | inactive | inactive | inactive |  |  | 
COc1ccc(C=Nc2c(O)ccc3ccccc23)cc1OC | > 11.4 µM | -0.822 | 0.251 µM (active) | 9.83 | -1.67 | > 46 | > 9.22 | inactive | inactive | inactive |  |  | 
c1cc(CNCCN2CCNCC2)ccn1 | > 11.4 µM | -6.63 | inactive | 3.58 | -1.72 | > 46 | > 9.22 | inactive | inactive | inactive |  |  | 
CC(=O)Nc1ccc2c(c1)C(=Nc1ccc(C(=O)O)cc1)c1ccccc1-2 | > 11.4 µM | 2.47 | 0.316 µM (active) | 27.4 | 4.14 | > 46 | > 9.22 | inactive | inactive | inactive |  |  | 
Cc1ccc(C)c(NC(=O)NCc2ccc(Cl)cc2)c1 | > 11.4 µM | 4.89 | 0.794 µM (active) | -4.37 | 8.15 | > 46 | > 9.22 | inactive | inactive | inactive |  | 3.98 µM (active) | 1.58 µM (active)
